Measured values reported in PubChem BioAssay.
Several values for one entry are separate records, joined by “and”; a condition that tells them apart may be missing. Identical values can stand only once. Activity calls are given as the source filed them. Unless noted, the rule behind the calls is not given here.

What was measured:
[1] = compounds altering viability of human ES cells (AID 493140); settings: human embryonic stem cell survival screen; stronger effect = higher value;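 note: cells exposed to compounds for four days before counting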
[2] = viability loss with induced miR-34 in A549 – imaging, A549 dox-inducible miR-34, nuclei and caspase counts, primary screen (AID 1347080;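 active = compounds whose cell count with miR-34 switched on is under 0.7 times the count with it off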); settings: A549 miR-34 inducible, Hoechst nuclei count, 48 h
[3] = chitosan synthesis blockers in C. neoformans – flow cytometry, Cibacron Brilliant Red staining (AID 1347148); settings: Cryptococcus neoformans chitosan, stronger effect = lower value; at 10 µM unless noted;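 note: compound exposure lasted three days at 37 degrees C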
[4] = compounds altering circadian rhythm period length – cell-based, LOPAC library, luminescence reporter (AID 2774); settings: circadian reporter cells, at 7 µM, actives lie on both sides;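 note: values are relative to mean of DMSO wells on each plate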
[5] = tested on: Hepatitis C virus NS3 helicase; assay: blockers of NS3h binding to ssDNA – biochemical, fluorescence polarization, LOPAC1280 library, primary screen (AID 687035; in the data active = inhibition above about 37%); settings: Purified HCV NS3 helicase, Cy5-dT15 ssDNA binding fluorescence polarization; stronger effect = higher value; concentration not given here
[6] = compounds altering Cy5-DNA-NS3h complex signal – biochemical, LOPAC1280, artefact control for HCV NS3 helicase inhibitor project (AID 687037); settings: Cy5-DNA-NS3h complex fluorescence interference counterscreen
[7] = blockers of cellular phospholipid synthesis – cell-based, LOPAC library, screen 4, primary screen (AID 1347384); settings: animal cells, phospholipid biosynthesis inhibition screen; at 10 µM
[8] = galactose survival enhancers in mitochondrial complex I cybrids – cell-based, galactose medium, ATP luminescence, primary screen (AID 1645843;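 active = z-score of at least 1.8 in each of two replicates, scored against plate mean and spread of sample wells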;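 note: positive z means more ATP and so rescue of galactose-driven cybrid death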); settings: complex I mutant cybrid cells, 72 h, stronger effect = higher value
[9] = P. berghei load reduction in hepatocytes – cell-based, HepG2, luciferase luminescence, HepG2 viability, primary screen (AID 624349; in the data active = parasite load remaining mostly below about 12%, no sharp cut-off; inactive = mostly above about 10%;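 note: 100% = mean of DMSO negative control wells on the same plate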); settings: P. berghei liver stage in HepG2, luciferase luminescence, concentration not given here; parasite load remaining: stronger effect = lower value; viability: measured here: HepG2 viability without parasites
[10] = MELAS cybrid and Rieske KO viability enhancers – cell-based, MELAS cybrids, Rieske KO mouse fibroblasts, CellTiter-Glo, primary screen (AID 1508586;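 active = mean z-score across replicates of 1.96 or higher in either the MELAS or the Rieske mutant cell line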;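 note: z relative to plate mean and SD of compound and empty wells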); settings: low glucose
[11] = stronger effect = lower value, cell number ratio, induced over uninduced
[12] = measured here: relative caspase fold change +Dox/-Dox
[13] = measured here: total cells with miR-34 induction, stronger effect = lower value
[14] = measured here: total cells without miR-34 induction

CCCCC/C=C\C/C=C\CC1OC1C/C=C\CCCC(=O)O (stereo not given)
survival [1]: 95.7 (inactive) | fold change [2, 11]: 1.01 (inactive) | fold change [2, 12]: 1.19 | cell count [2, 13]: 5810 | cell count [2, 14]: 5750 | fold fluorescence [3]: 5.26 [at 1 µM] (inactive)

CCCCCCCCCCCCCCC[C@H](O)[C@H](N)CO
period change [4]: -0.08 h (inactive) | inhibition [5]: 4% (inactive) | fluorescence ratio (interference) [6]: 0.9 (inactive) | fold change [2, 11]: 0.911 (inactive) | fold change [2, 12]: 1.55 | cell count [2, 13]: 1060 | cell count [2, 14]: 1170 | fold fluorescence [3]: 8.12 (inactive) | outcome [7]: inactive | z-score [8]: -0.39 (inactive)

CCCCCCCCCCCCC/C=C/[C@@H](O)[C@H](CO)NC(=O)CCCCCCCCCCCCCCC
survival [1]: 62.8 (inactive) | fold change [2, 11]: 1.03 (inactive) | fold change [2, 12]: 1.04 | cell count [2, 13]: 5360 | cell count [2, 14]: 5200 | fold fluorescence [3]: 6.35 (inactive)

C=CC1CN2CCC1C[C@@H]2[C@H](O)c1ccnc2ccc(OC)cc12 (stereo not given in full)
fold change [2, 11]: 0.899 (inactive) | fold change [2, 12]: 1.42 | cell count [2, 13]: 4890 | cell count [2, 14]: 5440 | fold fluorescence [3]: 5.27 [at 154.1 µM] (inactive)

CC(C)C[C@@H](/C=C/S(C)(=O)=O)NC(=O)[C@H](CC(C)C)NC(=O)[C@H](CC(C)C)NC(=O)OCc1ccccc1
fold change [2, 11]: 0.878 (inactive) | fold change [2, 12]: 1.63 | cell count [2, 13]: 585 | cell count [2, 14]: 666 | fold fluorescence [3]: 3.84 [at 90.6 µM] (inactive)

CCCCC[C@H](O)C/C=C1/C(=O)C=C[C@@H]1C/C=C\CCCC(=O)O
survival [1]: 95.5 (inactive) | fold change [2, 11]: 0.887 (inactive) | fold change [2, 12]: 0.855 | cell count [2, 13]: 5300 | cell count [2, 14]: 5980 | fold fluorescence [3]: 4.79 (inactive)

CCCCC/C=C\C/C=C\C/C=C\C/C=C\CCCC(=O)O[C@@H](CO)COCCCCCCCCCCCCCCCC
survival [1]: 92.7 (inactive) | fold change [2, 11]: 0.961 (inactive) | fold change [2, 12]: 1.06 | cell count [2, 13]: 5620 | cell count [2, 14]: 5840 | fold fluorescence [3]: 5.56 (inactive)

CC/C=C\C/C=C\C/C=C\CCCCCCCCCCCC(=O)O
survival [1]: 81.8 (inactive) | fold change [2, 11]: 0.989 (inactive) | fold change [2, 12]: 0.936 | cell count [2, 13]: 5970 | cell count [2, 14]: 6030 | fold fluorescence [3]: 4.89 (inactive)

CCCCCC(=O)/C=C/C=C\CCCCCCCC(=O)O
survival [1]: 99.8 (inactive) | fold change [2, 11]: 0.995 (inactive) | fold change [2, 12]: 1.29 | cell count [2, 13]: 5630 | cell count [2, 14]: 5650 | fold fluorescence [3]: 4.25 [at 1 µM] (inactive)

CCCCCC1OC1C/C=C\C/C=C\C/C=C\CCCC(=O)O (stereo not given)
survival [1]: 88.4 (inactive) | fold change [2, 11]: 0.949 (inactive) | fold change [2, 12]: 1.73 | cell count [2, 13]: 6230 | cell count [2, 14]: 6560 | fold fluorescence [3]: 5.49 [at 1 µM] (inactive)

COC(=O)[C@@H](N)CSC/C=C(\C)CC/C=C(\C)CCC=C(C)C
survival [1]: 74.2 (inactive) | fold change [2, 11]: 0.927 (inactive) | fold change [2, 12]: 1.37 | cell count [2, 13]: 6060 | cell count [2, 14]: 6540 | fold fluorescence [3]: 4.53 (inactive)

CCCCCCCCCCCCCCCC(=O)N[C@H](CN1CCOCC1)[C@H](O)c1ccccc1
survival [1]: 83.7 (inactive) | fold change [2, 11]: 1 (inactive) | fold change [2, 12]: 1.57 | cell count [2, 13]: 5590 | cell count [2, 14]: 5590 | fold fluorescence [3]: 5.42 (inactive)

NCCNS(=O)(=O)c1cccc2cnccc12
period change [4]: 0.39 h (inactive) | survival [1]: 266 (active) | fold change [2, 11]: 1.1 (inactive) | fold change [2, 12]: 1.06 | cell count [2, 13]: 3580 | cell count [2, 14]: 3260 | fold fluorescence [3]: 3.25 [at 154.2 µM] (inactive)

CCCCCCCCCCOCCC(=O)O
survival [1]: 53.3 (inactive) | fold change [2, 11]: 0.905 (inactive) | fold change [2, 12]: 1.29 | cell count [2, 13]: 5410 | cell count [2, 14]: 5970 | fold fluorescence [3]: 6.36 (inactive)

CCCCC/C=C\C/C=C\CCCCCCCC(=O)NCC(=O)O
survival [1]: 52.3 (inactive) | fold change [2, 11]: 0.95 (inactive) | fold change [2, 12]: 1.28 | cell count [2, 13]: 6210 | cell count [2, 14]: 6540 | fold fluorescence [3]: 3.7 (inactive)

CCCCC/C=C\C\C=C/C=C/C=C/[C@@H](SCC(NC(C)=O)C(=O)O)[C@@H](O)CCCC(=O)O (stereo not given in full)
survival [1]: 136 (inactive) | fold change [2, 11]: 0.952 (inactive) | fold change [2, 12]: 1.06 | cell count [2, 13]: 5780 | cell count [2, 14]: 6080 | fold fluorescence [3]: 4.05 [at 1 µM] (inactive)

CC(=O)N[C@@H](CSC/C=C(\C)CCC=C(C)C)C(=O)O
survival [1]: 97.5 (inactive) | fold change [2, 11]: 0.983 (inactive) | fold change [2, 12]: 1.12 | cell count [2, 13]: 5900 | cell count [2, 14]: 6000 | fold fluorescence [3]: 5.25 (inactive)

CSCC[C@H](NC(=O)[C@H](Cc1ccccc1)NC[C@@H](NC[C@@H](N)CS)C(C)C)C(=O)O
fold change [2, 11]: 0.931 (inactive) | fold change [2, 12]: 1.07 | cell count [2, 13]: 6180 | cell count [2, 14]: 6640 | fold fluorescence [3]: 4.75 [at 106.2 µM] (inactive)

CCCCCCCCCCC/C=C\C/C=C\CCCC(=O)O
survival [1]: 98.8 (inactive) | fold change [2, 11]: 0.918 (inactive) | fold change [2, 12]: 0.921 | cell count [2, 13]: 5350 | cell count [2, 14]: 5820 | fold fluorescence [3]: 4.42 (inactive)

CCCCCCCCCCCCCC(=O)N[C@@H](C)[C@H](O)c1ccccc1
survival [1]: 95 (inactive) | fold change [2, 11]: 0.995 (inactive) | fold change [2, 12]: 0.985 | cell count [2, 13]: 6160 | cell count [2, 14]: 6200 | fold fluorescence [3]: 3.67 (inactive) and 4.53 (inactive)

CCCCC/C=C\C/C=C\C/C=C\C=C\C(=O)CCCC(=O)O
survival [1]: 84.8 (inactive) | fold change [2, 11]: 0.886 (inactive) | fold change [2, 12]: 1.22 | cell count [2, 13]: 5820 | cell count [2, 14]: 6560 | fold fluorescence [3]: 3.82 [at 1 µM] (inactive)

CCCCC/C=C\CC1OC1C/C=C\C/C=C\CCCC(=O)O (stereo not given)
survival [1]: 104 (inactive) | fold change [2, 11]: 1.05 (inactive) | fold change [2, 12]: 1.1 | cell count [2, 13]: 5770 | cell count [2, 14]: 5500 | fold fluorescence [3]: 6.17 [at 1 µM] (inactive)

CC1=C(/C=C/C(C)=C\C=C\C(C)=C\C(=O)O)C(C)(C)CCC1
survival [1]: 82.2 (inactive) | fold change [2, 11]: 0.906 (inactive) | fold change [2, 12]: 1.46 | cell count [2, 13]: 5680 | cell count [2, 14]: 6260 | fold fluorescence [3]: 4.39 (inactive)

O=c1[nH]cnc2c1CN=N2
parasite load remaining [9]: 22.2% (inactive) | viability [9]: 60.5% | fold change [2, 11]: 0.891 (inactive) | fold change [2, 12]: 1.16 | cell count [2, 13]: 9860 | cell count [2, 14]: 11100 | outcome [7]: inactive | z-score ([10]; MELAS cybrid survival, CellTiter-Glo 48 h, stronger effect = higher value): 0.591 (inactive) | z-score ([10]; Rieske KO mouse fibroblast survival, CellTiter-Glo 72 h): 0.624 | z-score [8]: 0.315 (inactive)
